{"source": "the supplement of paper PMC11732987", "about": "“Enantioselective OTUD7B fragment discovery through chemoproteomics screening and high-throughput optimisation” (Communications Chemistry, 2025)", "assay_in_all_cases": "log2 ratio of Biotin-Ahx-Ub-VS probe labelling (fragment/DMSO); higher = less target engagement (more negative = stronger competition), active = hit call of the paper (q ≤ 0.05, log2 ratio ≤ -1)", "conditions_in_all_cases": "compound concentration: 200 uM; treatment time: 3 h", "key": {"[1]": {"molecular_target": "T1, USP42 (UniProt Q9H9J4)", "T1 sequence (whole entry)": "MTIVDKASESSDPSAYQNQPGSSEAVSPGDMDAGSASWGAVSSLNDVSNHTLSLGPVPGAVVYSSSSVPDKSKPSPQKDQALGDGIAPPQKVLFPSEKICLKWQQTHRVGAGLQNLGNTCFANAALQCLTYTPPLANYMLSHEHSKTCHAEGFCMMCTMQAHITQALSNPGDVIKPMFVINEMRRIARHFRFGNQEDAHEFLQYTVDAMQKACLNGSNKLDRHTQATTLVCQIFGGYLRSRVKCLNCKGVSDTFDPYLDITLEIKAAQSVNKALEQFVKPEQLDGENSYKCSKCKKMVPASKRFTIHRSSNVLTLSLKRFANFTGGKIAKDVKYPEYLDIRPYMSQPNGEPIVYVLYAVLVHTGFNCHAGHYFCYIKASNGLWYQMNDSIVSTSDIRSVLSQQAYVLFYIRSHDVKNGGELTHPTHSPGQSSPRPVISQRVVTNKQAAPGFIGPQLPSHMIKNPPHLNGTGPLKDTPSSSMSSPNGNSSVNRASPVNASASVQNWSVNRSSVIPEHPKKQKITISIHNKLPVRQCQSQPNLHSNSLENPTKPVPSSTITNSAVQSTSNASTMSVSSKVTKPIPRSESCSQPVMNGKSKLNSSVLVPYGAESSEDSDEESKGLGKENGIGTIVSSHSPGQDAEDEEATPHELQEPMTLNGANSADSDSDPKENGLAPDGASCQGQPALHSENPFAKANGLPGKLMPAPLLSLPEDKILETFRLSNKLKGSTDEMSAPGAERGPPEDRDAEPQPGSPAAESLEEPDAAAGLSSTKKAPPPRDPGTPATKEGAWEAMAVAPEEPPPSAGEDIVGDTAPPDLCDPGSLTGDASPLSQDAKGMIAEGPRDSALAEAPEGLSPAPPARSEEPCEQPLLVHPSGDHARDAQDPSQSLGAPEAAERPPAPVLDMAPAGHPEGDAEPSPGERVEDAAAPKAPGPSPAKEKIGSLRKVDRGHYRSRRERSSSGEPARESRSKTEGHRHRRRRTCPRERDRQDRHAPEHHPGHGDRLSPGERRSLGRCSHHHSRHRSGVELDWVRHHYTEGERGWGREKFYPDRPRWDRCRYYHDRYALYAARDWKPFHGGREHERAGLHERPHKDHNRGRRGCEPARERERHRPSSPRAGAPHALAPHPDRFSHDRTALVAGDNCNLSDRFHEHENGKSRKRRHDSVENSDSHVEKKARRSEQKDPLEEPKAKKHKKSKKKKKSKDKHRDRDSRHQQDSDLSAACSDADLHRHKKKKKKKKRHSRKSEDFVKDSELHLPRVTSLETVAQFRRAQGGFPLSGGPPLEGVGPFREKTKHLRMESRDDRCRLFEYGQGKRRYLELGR", "summary_of_the_method": "(§1)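 Labelled DUBs from HEK293T lysate were NeutrAvidin-enriched, digested with LysC and trypsin, and run by diaPASEF LC-MS/MS. Before that, each 495 µg sample in Tris/CHAPS/IGEPAL buffer with protease inhibitors was treated in triplicate with fragment at 200 µM or vehicle for 3 h, then with Biotin-Ahx-Ub-VS at 0.5 µM final for 1 h. Values are average log2 ratios of fragment over vehicle by unpaired t-test, based on global-median-normalised Spectronaut label-free quantities from proteins with ≥2 unique peptides.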"}, "[2]": {"molecular_target": "USP46 (UniProt P62068)", "sequence (P62068 whole entry)": "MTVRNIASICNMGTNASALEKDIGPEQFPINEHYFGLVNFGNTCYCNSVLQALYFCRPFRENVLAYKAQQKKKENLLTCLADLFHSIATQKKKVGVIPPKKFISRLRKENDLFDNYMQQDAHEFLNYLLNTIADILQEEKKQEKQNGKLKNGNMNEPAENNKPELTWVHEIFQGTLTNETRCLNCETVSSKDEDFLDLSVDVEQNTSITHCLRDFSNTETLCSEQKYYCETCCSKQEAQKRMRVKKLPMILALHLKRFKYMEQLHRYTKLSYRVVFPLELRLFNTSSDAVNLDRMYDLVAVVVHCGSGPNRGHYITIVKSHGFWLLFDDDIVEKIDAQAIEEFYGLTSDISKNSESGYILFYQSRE", "summary_of_the_method": "as §1"}, "[3]": {"molecular_target": "T2, USP47 (UniProt Q96K76)", "T2 sequence (whole entry)": "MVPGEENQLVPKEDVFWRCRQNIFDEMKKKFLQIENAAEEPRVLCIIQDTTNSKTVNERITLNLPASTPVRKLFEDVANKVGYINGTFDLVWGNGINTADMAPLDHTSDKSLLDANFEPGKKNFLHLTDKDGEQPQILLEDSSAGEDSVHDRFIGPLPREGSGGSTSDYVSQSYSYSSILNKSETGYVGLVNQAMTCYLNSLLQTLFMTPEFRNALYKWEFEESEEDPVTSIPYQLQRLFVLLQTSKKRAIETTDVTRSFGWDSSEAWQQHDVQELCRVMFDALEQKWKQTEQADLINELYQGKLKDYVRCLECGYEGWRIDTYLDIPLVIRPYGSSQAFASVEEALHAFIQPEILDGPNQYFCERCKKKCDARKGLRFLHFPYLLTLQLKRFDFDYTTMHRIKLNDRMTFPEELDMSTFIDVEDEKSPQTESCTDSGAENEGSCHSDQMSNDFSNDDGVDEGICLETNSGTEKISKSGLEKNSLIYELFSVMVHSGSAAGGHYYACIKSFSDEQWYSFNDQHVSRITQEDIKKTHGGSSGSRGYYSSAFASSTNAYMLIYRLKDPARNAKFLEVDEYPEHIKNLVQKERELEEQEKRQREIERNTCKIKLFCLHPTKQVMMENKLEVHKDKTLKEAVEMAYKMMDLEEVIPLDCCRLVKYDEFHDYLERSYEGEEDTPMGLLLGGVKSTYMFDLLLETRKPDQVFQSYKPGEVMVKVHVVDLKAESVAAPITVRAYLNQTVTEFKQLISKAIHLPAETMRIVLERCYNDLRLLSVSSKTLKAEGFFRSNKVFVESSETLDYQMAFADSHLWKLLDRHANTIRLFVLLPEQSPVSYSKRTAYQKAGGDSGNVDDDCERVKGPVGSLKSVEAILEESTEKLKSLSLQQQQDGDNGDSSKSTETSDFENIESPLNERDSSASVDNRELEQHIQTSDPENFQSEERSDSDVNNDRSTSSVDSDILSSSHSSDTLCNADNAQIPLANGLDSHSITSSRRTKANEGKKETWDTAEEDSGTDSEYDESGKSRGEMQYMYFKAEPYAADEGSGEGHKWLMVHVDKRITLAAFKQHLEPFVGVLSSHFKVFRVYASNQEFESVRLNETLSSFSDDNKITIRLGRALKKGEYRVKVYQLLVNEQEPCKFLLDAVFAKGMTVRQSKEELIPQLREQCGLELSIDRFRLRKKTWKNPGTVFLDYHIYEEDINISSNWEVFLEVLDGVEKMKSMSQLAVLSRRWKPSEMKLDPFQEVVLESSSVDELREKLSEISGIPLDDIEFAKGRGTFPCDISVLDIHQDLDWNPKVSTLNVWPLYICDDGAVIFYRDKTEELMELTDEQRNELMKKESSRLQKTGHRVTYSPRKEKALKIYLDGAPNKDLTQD", "summary_of_the_method": "as §1"}, "[4]": {"molecular_target": "T3, USP48 (UniProt Q86UV5)", "T3 sequence (whole entry)": "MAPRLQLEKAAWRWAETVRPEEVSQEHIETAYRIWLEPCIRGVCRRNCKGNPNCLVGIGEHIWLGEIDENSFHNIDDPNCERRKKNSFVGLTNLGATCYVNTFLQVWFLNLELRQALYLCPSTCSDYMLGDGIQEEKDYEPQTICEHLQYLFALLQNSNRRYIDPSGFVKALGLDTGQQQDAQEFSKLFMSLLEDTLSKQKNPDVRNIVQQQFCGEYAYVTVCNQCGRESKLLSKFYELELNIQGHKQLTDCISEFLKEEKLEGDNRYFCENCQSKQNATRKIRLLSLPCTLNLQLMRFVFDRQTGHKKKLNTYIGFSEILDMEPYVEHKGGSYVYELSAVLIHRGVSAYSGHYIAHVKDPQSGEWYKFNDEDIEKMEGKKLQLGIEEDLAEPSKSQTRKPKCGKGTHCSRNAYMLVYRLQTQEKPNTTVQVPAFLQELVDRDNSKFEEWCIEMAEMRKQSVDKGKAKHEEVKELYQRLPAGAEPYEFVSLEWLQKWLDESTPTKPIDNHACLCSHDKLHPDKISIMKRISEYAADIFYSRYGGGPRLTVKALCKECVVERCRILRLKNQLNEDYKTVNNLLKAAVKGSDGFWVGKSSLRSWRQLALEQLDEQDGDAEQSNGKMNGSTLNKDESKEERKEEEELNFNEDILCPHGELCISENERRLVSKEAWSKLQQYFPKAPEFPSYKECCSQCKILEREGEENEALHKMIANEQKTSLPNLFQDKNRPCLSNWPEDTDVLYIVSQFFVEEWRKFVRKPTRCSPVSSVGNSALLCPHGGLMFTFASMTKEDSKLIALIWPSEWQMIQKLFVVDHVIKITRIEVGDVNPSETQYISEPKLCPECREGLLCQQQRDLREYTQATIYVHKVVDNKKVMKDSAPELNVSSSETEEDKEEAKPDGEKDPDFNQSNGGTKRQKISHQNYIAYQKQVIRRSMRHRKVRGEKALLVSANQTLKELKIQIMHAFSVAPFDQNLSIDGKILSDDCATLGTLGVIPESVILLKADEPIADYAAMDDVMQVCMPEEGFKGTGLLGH", "summary_of_the_method": "as §1"}, "[5]": {"molecular_target": "T4, USP5 (UniProt P45974)", "T4 sequence (whole entry)": "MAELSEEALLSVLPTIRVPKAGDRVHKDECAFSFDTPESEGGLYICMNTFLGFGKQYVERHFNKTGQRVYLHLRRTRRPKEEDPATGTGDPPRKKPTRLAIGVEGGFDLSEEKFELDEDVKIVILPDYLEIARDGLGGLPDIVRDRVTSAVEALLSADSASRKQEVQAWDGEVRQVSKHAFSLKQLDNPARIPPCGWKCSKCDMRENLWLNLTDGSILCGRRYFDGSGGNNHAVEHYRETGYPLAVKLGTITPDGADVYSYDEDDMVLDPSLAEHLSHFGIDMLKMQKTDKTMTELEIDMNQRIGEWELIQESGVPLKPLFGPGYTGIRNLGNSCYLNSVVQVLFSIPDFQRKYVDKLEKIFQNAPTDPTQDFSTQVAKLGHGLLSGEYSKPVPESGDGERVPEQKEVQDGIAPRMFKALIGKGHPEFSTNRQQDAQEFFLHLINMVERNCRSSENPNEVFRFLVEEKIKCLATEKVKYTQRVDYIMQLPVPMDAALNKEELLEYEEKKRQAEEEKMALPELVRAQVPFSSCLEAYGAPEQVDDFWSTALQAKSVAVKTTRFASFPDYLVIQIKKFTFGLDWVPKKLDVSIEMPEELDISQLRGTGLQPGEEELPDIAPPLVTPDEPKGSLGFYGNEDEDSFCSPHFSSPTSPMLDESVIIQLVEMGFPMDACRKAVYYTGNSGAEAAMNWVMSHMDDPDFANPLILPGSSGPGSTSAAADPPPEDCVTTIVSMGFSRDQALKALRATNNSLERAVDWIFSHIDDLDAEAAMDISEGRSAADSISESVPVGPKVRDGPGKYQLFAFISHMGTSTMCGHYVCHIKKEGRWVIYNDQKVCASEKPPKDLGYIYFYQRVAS", "summary_of_the_method": "as §1"}, "[6]": {"molecular_target": "USP54 (UniProt Q70EL1)", "sequence (Q70EL1 whole entry)": "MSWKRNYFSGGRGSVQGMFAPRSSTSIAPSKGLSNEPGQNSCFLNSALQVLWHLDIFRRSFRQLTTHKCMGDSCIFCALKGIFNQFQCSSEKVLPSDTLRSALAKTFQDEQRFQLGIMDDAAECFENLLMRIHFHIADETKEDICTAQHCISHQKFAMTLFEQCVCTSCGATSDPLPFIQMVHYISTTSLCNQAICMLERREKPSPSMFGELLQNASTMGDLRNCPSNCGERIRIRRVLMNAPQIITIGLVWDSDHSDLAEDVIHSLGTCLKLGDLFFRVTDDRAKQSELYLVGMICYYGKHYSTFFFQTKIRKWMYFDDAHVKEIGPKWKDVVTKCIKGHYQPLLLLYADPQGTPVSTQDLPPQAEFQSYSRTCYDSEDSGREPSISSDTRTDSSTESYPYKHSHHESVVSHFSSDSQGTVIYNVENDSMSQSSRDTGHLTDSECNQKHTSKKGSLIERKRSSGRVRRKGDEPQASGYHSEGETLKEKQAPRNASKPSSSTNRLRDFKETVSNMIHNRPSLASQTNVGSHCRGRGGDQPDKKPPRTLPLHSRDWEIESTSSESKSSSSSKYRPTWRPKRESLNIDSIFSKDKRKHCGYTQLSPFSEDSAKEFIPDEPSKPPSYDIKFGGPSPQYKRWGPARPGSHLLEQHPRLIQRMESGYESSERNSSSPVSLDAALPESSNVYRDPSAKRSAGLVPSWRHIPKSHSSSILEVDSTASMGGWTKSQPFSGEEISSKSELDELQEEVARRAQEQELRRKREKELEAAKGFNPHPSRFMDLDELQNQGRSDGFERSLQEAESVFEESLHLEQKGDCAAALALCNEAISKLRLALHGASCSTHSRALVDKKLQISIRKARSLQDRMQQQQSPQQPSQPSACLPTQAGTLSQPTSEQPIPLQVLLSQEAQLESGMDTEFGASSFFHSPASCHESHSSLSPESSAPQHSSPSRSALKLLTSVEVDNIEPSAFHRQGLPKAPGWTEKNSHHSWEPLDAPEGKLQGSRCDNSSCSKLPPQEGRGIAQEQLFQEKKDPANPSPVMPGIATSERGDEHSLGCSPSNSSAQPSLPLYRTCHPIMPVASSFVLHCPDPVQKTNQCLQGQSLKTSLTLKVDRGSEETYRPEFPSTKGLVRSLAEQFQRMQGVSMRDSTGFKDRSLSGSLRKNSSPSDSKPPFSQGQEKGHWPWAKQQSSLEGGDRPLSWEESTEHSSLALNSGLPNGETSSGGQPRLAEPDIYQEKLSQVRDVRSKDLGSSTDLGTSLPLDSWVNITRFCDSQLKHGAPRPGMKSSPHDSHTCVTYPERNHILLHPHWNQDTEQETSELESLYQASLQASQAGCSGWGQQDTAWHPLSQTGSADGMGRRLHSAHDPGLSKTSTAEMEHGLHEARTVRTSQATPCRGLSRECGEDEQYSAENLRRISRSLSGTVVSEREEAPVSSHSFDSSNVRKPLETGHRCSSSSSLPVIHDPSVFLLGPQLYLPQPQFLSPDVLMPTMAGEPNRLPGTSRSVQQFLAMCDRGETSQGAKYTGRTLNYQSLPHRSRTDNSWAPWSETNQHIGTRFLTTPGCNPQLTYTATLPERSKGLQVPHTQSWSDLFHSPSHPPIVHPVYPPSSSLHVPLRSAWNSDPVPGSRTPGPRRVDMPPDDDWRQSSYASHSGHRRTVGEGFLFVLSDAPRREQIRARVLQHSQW", "summary_of_the_method": "as §1"}, "[7]": {"molecular_target": "USP7 (UniProt Q93009)", "summary_of_the_method": "as §1"}, "[8]": {"molecular_target": "T5, USP8 (UniProt P40818)", "T5 sequence (whole entry)": "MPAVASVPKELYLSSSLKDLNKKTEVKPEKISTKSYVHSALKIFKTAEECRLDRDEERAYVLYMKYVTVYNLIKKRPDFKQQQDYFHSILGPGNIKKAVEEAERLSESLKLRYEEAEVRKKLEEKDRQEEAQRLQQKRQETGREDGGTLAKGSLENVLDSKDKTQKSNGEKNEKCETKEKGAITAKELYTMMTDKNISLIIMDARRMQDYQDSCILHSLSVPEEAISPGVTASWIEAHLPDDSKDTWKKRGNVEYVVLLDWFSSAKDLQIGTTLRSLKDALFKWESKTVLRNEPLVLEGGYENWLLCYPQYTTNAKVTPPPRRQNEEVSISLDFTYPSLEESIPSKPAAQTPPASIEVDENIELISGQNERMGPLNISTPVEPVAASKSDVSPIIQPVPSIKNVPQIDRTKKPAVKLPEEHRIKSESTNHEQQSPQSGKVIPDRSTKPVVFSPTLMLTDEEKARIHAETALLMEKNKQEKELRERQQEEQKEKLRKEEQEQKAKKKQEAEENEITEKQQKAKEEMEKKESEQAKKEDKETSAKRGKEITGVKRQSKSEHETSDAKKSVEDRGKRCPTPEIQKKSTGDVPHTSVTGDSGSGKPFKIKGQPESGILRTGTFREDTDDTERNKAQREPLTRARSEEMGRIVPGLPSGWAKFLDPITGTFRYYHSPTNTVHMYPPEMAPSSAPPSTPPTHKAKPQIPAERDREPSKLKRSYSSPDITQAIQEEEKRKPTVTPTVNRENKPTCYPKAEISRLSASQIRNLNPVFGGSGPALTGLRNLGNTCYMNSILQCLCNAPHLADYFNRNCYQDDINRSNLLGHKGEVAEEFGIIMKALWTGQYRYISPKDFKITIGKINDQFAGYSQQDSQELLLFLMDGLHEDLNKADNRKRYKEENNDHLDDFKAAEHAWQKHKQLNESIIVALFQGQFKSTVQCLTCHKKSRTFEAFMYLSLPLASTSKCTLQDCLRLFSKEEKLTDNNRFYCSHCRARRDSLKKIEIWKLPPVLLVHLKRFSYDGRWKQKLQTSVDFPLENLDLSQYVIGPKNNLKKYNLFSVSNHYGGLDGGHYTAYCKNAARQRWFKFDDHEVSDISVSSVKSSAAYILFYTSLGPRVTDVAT", "summary_of_the_method": "as §1"}, "[9]": {"molecular_target": "USP9X (UniProt Q93008)", "sequence (Q93008 whole entry)": "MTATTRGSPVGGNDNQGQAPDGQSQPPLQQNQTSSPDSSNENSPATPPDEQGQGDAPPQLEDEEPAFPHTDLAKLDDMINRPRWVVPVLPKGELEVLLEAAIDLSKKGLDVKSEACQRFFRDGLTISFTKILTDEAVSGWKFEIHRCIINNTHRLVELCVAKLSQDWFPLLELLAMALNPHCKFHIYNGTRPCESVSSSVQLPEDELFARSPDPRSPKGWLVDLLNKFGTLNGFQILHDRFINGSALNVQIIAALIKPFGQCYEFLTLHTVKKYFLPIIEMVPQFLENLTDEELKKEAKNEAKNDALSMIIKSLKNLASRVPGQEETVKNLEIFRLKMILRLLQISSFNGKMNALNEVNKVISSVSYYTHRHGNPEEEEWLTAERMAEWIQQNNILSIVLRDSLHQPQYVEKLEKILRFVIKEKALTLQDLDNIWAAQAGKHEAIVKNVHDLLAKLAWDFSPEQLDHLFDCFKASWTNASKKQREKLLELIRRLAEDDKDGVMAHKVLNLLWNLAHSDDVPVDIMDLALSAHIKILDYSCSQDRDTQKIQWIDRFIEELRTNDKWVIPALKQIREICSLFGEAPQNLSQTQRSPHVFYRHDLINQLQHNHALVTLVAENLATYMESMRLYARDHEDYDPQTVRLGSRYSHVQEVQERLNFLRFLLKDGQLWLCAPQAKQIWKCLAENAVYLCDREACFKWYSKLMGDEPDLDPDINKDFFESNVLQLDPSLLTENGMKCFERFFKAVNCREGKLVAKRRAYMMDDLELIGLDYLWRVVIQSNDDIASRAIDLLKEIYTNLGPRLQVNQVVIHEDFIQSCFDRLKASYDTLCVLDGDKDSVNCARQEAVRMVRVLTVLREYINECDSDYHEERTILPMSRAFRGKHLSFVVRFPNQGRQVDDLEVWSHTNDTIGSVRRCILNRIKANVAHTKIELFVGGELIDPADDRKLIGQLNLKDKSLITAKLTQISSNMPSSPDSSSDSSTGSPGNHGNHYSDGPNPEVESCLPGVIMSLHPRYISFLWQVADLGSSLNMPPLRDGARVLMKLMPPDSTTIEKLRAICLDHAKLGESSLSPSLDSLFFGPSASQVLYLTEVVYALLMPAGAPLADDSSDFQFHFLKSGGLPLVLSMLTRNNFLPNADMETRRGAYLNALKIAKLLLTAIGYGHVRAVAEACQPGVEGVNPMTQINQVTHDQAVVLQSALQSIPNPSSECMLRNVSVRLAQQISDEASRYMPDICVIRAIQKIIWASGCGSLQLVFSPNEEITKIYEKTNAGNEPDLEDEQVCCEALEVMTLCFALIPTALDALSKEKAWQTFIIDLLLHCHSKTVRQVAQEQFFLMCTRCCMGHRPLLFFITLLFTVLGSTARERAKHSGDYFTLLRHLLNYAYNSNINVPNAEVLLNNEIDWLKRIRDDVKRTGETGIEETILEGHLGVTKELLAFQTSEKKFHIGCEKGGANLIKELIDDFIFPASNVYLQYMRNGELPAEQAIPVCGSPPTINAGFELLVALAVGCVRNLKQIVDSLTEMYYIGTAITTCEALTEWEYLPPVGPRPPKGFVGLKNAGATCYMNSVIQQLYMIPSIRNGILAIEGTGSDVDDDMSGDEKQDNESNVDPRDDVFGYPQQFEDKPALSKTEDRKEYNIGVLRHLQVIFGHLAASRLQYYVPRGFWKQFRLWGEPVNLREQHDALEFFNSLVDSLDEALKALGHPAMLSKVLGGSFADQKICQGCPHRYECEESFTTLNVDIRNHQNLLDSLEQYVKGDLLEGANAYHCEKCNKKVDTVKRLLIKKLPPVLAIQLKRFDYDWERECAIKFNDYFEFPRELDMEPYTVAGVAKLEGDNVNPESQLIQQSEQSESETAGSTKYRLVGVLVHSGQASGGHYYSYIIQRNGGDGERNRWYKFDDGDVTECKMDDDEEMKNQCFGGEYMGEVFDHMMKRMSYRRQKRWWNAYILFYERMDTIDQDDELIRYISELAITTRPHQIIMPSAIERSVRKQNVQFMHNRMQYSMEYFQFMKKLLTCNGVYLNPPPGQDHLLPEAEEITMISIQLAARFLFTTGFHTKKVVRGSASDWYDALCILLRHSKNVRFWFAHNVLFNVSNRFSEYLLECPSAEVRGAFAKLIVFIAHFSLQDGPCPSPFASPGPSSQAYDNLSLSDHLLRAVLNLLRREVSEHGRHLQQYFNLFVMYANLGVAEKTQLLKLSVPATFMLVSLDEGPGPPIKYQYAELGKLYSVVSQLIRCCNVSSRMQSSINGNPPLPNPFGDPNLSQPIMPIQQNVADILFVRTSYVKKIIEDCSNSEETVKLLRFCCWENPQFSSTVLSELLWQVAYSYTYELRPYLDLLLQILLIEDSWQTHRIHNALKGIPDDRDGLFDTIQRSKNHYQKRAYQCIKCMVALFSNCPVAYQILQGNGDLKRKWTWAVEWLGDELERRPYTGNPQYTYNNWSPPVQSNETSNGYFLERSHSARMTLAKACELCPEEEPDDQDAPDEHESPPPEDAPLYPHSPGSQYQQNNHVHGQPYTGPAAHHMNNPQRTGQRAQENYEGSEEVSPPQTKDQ", "summary_of_the_method": "as §1"}, "[10]": {"molecular_target": "UniProt O00487", "sequence (O00487 whole entry)": "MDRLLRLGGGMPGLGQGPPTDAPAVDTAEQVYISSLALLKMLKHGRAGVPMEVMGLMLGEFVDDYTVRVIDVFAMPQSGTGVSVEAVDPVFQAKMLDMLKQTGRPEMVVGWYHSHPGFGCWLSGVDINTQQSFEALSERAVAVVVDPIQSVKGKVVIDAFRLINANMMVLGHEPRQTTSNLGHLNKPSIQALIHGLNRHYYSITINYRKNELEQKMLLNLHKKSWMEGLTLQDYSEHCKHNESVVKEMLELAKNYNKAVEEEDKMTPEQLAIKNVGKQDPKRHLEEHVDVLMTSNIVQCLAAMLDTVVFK", "summary_of_the_method": "as §1"}}, "note": "A number with no mark means an inactive call.", "data": [{"smiles": "O=C(CCl)N1CCc2nc[nH]c2C1c1ccc(Cl)cc1", "note": "(stereo not given)", "values": [{"measurement": "log2 ratio of Biotin-Ahx-Ub-VS probe labelling", "setting": "[1]", "result": -0.0471}, {"measurement": "log2 ratio of Biotin-Ahx-Ub-VS probe labelling", "setting": "[2]", "result": -0.363}, {"measurement": "log2 ratio of Biotin-Ahx-Ub-VS probe labelling", "setting": "[3]", "result": -0.614}, {"measurement": "log2 ratio of Biotin-Ahx-Ub-VS probe labelling", "setting": "[4]", "result": "-1.05 (active)"}, {"measurement": "log2 ratio of Biotin-Ahx-Ub-VS probe labelling", "setting": "[5]", "result": -0.146}, {"measurement": "log2 ratio of Biotin-Ahx-Ub-VS probe labelling", "setting": "[6]", "result": 0.015}, {"measurement": "log2 ratio of Biotin-Ahx-Ub-VS probe labelling", "setting": "[7]", "result": "-1.31 (active)"}, {"measurement": "log2 ratio of Biotin-Ahx-Ub-VS probe labelling", "setting": "[8]", "result": 0.126}, {"measurement": "log2 ratio of Biotin-Ahx-Ub-VS probe labelling", "setting": "[9]", "result": -0.619}, {"measurement": "log2 ratio of Biotin-Ahx-Ub-VS probe labelling", "setting": "[10]", "result": 0.0187}]}]}
